Records with an inconclusive call do not appear. Calls of active or inactive are those of the source. How the source made its calls, unless noted: active means hit-call score of the fitted dose curve at least 0.9, where 1 is the maximum; inactive means score below 0.9.
Legend:
[1] = target: Paired box protein Pax-6 (Homo sapiens) (UniProt P26367); experiment: ATG_Pax6_CIS: Attagene CIS-FACTORIAL HepG2 Assay for human Paired Box 6 (PAX6) (AID 2282956); conditions: HepG2 CIS-FACTORIAL PAX6 reporter transcription, RNA readout; actives raise or lower the signal
In short: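 HepG2 cells transiently transfected with multiplexed cis-promoter reporter units (endogenous TF activity) were dosed for 24 h. Reporter mRNA was quantified by RT-PCR, 6-FAM labeling, HpaI digestion and capillary electrophoresis; bidirectional fitting versus DMSO baseline.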

[2] = ATG_PXRE_CIS: Attagene CIS-FACTORIAL HepG2 Assay for human Pregnane X Receptor Element (PXRE) (AID 2282957); conditions: HepG2 Attagene CIS-FACTORIAL PXRE reporter, mRNA; actives raise or lower the signal
In short: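 Transfect HepG2 with MRTUs (cis promoter elements); dose chemical, incubate 24 h; isolate RNA, RT with oligo(dT), PCR, 6-FAM label, HpaI cut, CE. Gain/loss fit vs DMSO.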

[3] = ATG_RORE_CIS: Attagene CIS-FACTORIAL HepG2 Assay for human RAR-related Orphan Receptor Element (RORE) (AID 2282959); conditions: HepG2 Attagene cis-factorial RORE reporter, mRNA; actives raise or lower the signal
In short: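 Fluorescence intensity of reporter-specific cDNA fragments, separated by capillary electrophoresis, gives the signal. Source: HepG2 liver cells transiently transfected with cis-element reporters and exposed 24 h; DMSO-normalized bidirectional fit.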

[4] = ATG_Sox_CIS: Attagene CIS-FACTORIAL HepG2 Assay for human SRY-box transcription factor (SOX) (AID 2282960); conditions: HepG2 Attagene cis-factorial SOX reporter, mRNA; actives raise or lower the signal
In short: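 After 24 h of chemical treatment, transfected HepG2 reporter cells are lysed for total RNA. Transcript levels come from RT-PCR with labelled primer extension and capillary electrophoresis, analysed bidirectionally versus DMSO.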

[5] = target: Transcription factor Sp1 (Homo sapiens) (UniProt P08047); experiment: ATG_Sp1_CIS: Attagene CIS-FACTORIAL HepG2 Assay for human Specificity Protein 1 (Sp1) (AID 2282961); conditions: HepG2 Sp1 cis-reporter transcription, actives raise or lower the signal
In short: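 Sp1-driven reporter mRNA, read as capillary electrophoresis fluorescence after RT-PCR, in transiently transfected HepG2 cells dosed for 24 h; signal change in either direction relative to DMSO.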

[6] = ATG_SREBP_CIS: Attagene CIS-FACTORIAL HepG2 Assay for human Sterol Regulatory Element Binding (SREBP) (AID 2282962); conditions: HepG2 Attagene cis-factorial SREBP reporter, mRNA; actives raise or lower the signal
In short: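 HepG2 cells transiently transfected with multiplexed cis-element reporter units report endogenous transcription factor activity. After 24 h of chemical exposure, reporter mRNA was quantified by RT-PCR, 6-FAM labelling, HpaI digestion and capillary electrophoresis; bidirectional fits used DMSO as baseline.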

[7] = target: Signal transducer and activator of transcription 3 (Homo sapiens) (UniProt P40763); experiment: ATG_STAT3_CIS: Attagene CIS-FACTORIAL HepG2 Assay for human Signal Transducer and Activator of Transcription 3 (STAT3) (AID 2282963); conditions: HepG2, Attagene cis-factorial STAT3 reporter transcription; actives raise or lower the signal
In short: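 HepG2 cells transiently transfected with multiple cis-element-driven reporter units report endogenous transcription factor activity. After 24 h compound exposure, reporter mRNA is measured by RT-PCR, 6-FAM labelling, HpaI digestion and capillary electrophoresis. Fitted bidirectionally versus DMSO.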

[8] = ATG_TA_CIS: Attagene CIS-FACTORIAL HepG2 Assay for human TA Basal Promoter (AID 2282964); conditions: HepG2 Attagene CIS-factorial TA basal promoter reporter; actives raise or lower the signal
In short: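 Cis-factorial format in HepG2: reporters report endogenous factors, not chimeric Gal4 fusions. After 24 h treatment, reporter transcripts were measured by RT-PCR-capillary electrophoresis fluorescence, analysed bidirectionally versus DMSO.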

[9] = ATG_TCF_b_cat_CIS: Attagene CIS-FACTORIAL HepG2 Assay for human T-Cell-Factor with beta-catenin (TCF/b-cat) (AID 2282965); conditions: HepG2 TCF/beta-catenin cis-reporter transcription, actives raise or lower the signal
In short: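 HepG2 cells transiently transfected with cis-promoter-driven multiplexed reporter units; reporter mRNA measured 24 h after dosing by RT-PCR, FAM labelling, HpaI digestion and capillary electrophoresis. Bidirectional fitting relative to DMSO baseline.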

[10] = ATG_TAL_CIS: Attagene CIS-FACTORIAL HepG2 Assay for human TAL Basal Promoter (AID 2282966); conditions: HepG2 Attagene cis-factorial TAL promoter reporter; actives raise or lower the signal;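 further: background control endpoint measuring basal TAL promoter reporter mRNA not a specific factor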
In short: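 Fluorescence of labelled reporter cDNA fragments, resolved by capillary electrophoresis, gave the readout. Human HepG2 liver cells carried transiently transfected cis-element reporter units and were treated for 24 hours; activity was fitted bidirectionally against DMSO.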

[11] = ATG_TGFb_CIS: Attagene CIS-FACTORIAL HepG2 Assay for human Transforming Growth Factor (TGF) (AID 2282967); conditions: HepG2 Attagene CIS TGFb reporter, mRNA transcription; actives raise or lower the signal
In short: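 Multiplexed cis-reporter HepG2 system, 24 h treatment; mRNA induction read by fluorescence after RT-PCR and CE; DMSO negative control, bidirectional curve fitting.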

[12] = ATG_VDRE_CIS: Attagene CIS-FACTORIAL HepG2 Assay for human Vitamin D Receptor Element (VDRE) (AID 2282968); conditions: HepG2 VDRE cis-reporter transcription, actives raise or lower the signal
In short: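 Transiently transfected HepG2 cells carrying cis-regulated reporter transcription units were exposed for 24 h. Reporter mRNA was measured by RT-PCR with fluorescent labelling and capillary electrophoresis, and fitted in both directions against DMSO.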

[13] = target: X-box-binding protein 1 (Homo sapiens) (UniProt P17861); experiment: ATG_Xbp1_CIS: Attagene CIS-FACTORIAL HepG2 Assay for human X-box Binding Protein 1 (XBP1) (AID 2282972); conditions: HepG2 XBP1 cis-element reporter, Attagene multiplex; actives raise or lower the signal
In short: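 HepG2 cells transiently transfected with cis-regulated multiple reporter transcription units; endogenous transcription factor activity measured 24 hours after chemical dosing. Reporter mRNA quantified by RT-PCR, 6-FAM primer extension, HpaI digestion and capillary electrophoresis; bidirectional fitting versus DMSO.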

[14] = ATG_GAL4_TRANS: Attagene TRANS-FACTORIAL HepG2 Assay for GAL4 (Internal Marker) (AID 2282976; active means hit-call score of the fitted dose curve at least 0.9, where 1 is the maximum); conditions: HepG2 Attagene TRANS GAL4 internal marker reporter
In short: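 First, HepG2 cells were transfected with reporter units under GAL4-UAS control. Next, they were treated with chemical for 24 h. Finally, RNA was reverse-transcribed, PCR-amplified, FAM-labelled and resolved by capillary electrophoresis, with induction scored against DMSO.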

[15] = target: Estrogen-related receptor gamma (Homo sapiens) (UniProt P62508); experiment: ATG_ERRg_TRANS: Attagene TRANS-FACTORIAL HepG2 Assay for human Estrogen-Related Receptor gamma (ERRg) (AID 2282977; active means hit-call score of the fitted dose curve at least 0.9, where 1 is the maximum;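 further: hits increase reporter signal over DMSO so potencies reflect activators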); conditions: HepG2 Attagene TRANS reporter, ERRg transactivation
In short: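 HepG2 cells transiently transfected with multiplexed GAL4-UAS reporter units driven by chimeric NR-Gal4 proteins; 24 h exposure. Reporter mRNA quantified by RT-PCR, fluorescent labelling, HpaI digestion and capillary electrophoresis; gain of signal vs DMSO.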

[16] = target: Estrogen receptor (Homo sapiens) (UniProt P03372); experiment: ATG_ERa_TRANS: Attagene TRANS-FACTORIAL HepG2 Assay for human Estrogen Receptor alpha (ERa) (AID 2282970; active means hit-call score of the fitted dose curve at least 0.9, where 1 is the maximum); conditions: HepG2 Attagene TRANS ERa GAL4 reporter, mRNA
In short: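 Human liver HepG2, transient transfection of multiple GAL4-UAS reporter units; TRANS format (exogenous NR-Gal4 chimera). 24 h dosing. Readout: reporter mRNA, RT-PCR, 6-FAM primer extension, HpaI digest, capillary electrophoresis. Positive direction vs DMSO.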

[17] = ATG_M_19_TRANS: Attagene TRANS-FACTORIAL HepG2 Assay for M19 Transcription Factor (Internal Marker) (AID 2282974; active means hit-call score of the fitted dose curve at least 0.9, where 1 is the maximum); conditions: HepG2 Attagene TRANS-FACTORIAL M19 internal marker reporter
In short: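 Measured here: internal-marker reporter transcript from HepG2 cells transfected with MRTUs, harvested at 24 h. cDNA PCR products were 6-FAM labelled by primer extension, cut with HpaI for 2 h at 37 C, and resolved by CE.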

[18] = target: Nuclear receptor subfamily 1 group I member 3 (Homo sapiens) (UniProt Q14994); experiment: ATG_CAR_TRANS: Attagene TRANS-FACTORIAL HepG2 Assay for human Constitutive Androstane Receptor (CAR) (AID 2282969; active means hit-call score of the fitted dose curve at least 0.9, where 1 is the maximum;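 further: activators raise reporter mRNA above DMSO so AC50 marks induction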); conditions: HepG2 Attagene TRANS-FACTORIAL CAR reporter
In short: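 HepG2 cells transiently transfected with GAL4-UAS reporter units; TRANS format reads activity of exogenous chimeric NR-Gal4 protein. After 24 h dosing, reporter mRNA quantified by RT-PCR, 6-FAM labelling and capillary electrophoresis; gain of signal fitted against DMSO.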

[19] = target: Steroid hormone receptor ERR1 (Homo sapiens) (UniProt P11474); experiment: ATG_ERRa_TRANS: Attagene TRANS-FACTORIAL HepG2 Assay for human Estrogen-Related Receptor alpha (ERRa) (AID 2282971; active means hit-call score of the fitted dose curve at least 0.9, where 1 is the maximum); conditions: HepG2 Attagene TRANS reporter, ERRa transactivation
In short: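 Reporter transcript induction was quantified by RT-PCR and capillary electrophoresis of FAM-labelled, HpaI-cut products after 24 h treatment of HepG2 cells carrying transiently transfected GAL4-UAS reporter units and an exogenous ERRa-Gal4 fusion; activity scored as increase over DMSO.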

Measured: AC50

Chain of Estrogen-related receptor gamma (Homo sapiens) (P62508 whole entry, looked up, the tested form may be a part): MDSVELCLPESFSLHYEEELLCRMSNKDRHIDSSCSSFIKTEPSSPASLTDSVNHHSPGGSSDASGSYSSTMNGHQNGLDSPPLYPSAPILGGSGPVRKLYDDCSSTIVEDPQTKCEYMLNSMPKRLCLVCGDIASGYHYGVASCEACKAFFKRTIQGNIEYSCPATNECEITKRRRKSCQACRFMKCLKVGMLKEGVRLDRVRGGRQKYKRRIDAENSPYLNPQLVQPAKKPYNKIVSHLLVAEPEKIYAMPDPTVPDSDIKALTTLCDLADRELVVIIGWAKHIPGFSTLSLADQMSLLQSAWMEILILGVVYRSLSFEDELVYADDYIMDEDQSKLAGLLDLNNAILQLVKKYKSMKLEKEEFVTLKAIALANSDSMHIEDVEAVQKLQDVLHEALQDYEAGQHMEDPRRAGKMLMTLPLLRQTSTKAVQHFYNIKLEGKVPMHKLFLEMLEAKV
Chain of Nuclear receptor subfamily 1 group I member 3 (Homo sapiens) (Q14994 whole entry, looked up, the tested form may be a part): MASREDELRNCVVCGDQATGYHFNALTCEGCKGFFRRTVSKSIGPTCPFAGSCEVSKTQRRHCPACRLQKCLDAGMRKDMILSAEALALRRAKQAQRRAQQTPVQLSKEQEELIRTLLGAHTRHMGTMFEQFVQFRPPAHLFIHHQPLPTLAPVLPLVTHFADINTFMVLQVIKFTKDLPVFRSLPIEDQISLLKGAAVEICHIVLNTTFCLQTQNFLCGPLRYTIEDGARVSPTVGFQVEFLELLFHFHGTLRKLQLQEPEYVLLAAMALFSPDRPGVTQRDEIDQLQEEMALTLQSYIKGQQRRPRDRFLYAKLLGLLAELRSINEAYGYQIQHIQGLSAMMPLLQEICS
Chain of Transcription factor Sp1 (Homo sapiens) (P08047 whole entry, looked up): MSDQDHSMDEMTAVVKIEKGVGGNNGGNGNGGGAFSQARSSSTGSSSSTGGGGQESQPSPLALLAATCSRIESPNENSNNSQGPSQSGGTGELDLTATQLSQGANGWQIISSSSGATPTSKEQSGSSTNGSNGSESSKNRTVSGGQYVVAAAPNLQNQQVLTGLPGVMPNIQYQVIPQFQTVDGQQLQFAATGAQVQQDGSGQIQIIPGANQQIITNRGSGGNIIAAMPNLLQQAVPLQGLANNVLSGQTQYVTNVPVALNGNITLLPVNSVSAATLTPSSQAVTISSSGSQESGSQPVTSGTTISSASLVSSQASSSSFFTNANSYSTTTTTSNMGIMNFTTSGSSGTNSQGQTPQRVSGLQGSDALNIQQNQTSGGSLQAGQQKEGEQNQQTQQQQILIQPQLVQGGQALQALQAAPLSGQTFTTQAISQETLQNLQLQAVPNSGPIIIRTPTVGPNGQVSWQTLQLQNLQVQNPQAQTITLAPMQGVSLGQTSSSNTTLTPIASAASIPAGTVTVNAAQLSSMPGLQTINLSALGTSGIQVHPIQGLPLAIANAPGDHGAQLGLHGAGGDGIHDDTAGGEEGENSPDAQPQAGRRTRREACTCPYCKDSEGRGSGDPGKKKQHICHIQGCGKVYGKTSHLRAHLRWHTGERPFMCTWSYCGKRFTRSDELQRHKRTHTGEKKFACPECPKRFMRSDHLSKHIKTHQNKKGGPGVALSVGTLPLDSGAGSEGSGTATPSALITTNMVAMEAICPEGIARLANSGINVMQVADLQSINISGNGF
Chain of Estrogen receptor (Homo sapiens) (P03372 whole entry, looked up, the tested form may be a part): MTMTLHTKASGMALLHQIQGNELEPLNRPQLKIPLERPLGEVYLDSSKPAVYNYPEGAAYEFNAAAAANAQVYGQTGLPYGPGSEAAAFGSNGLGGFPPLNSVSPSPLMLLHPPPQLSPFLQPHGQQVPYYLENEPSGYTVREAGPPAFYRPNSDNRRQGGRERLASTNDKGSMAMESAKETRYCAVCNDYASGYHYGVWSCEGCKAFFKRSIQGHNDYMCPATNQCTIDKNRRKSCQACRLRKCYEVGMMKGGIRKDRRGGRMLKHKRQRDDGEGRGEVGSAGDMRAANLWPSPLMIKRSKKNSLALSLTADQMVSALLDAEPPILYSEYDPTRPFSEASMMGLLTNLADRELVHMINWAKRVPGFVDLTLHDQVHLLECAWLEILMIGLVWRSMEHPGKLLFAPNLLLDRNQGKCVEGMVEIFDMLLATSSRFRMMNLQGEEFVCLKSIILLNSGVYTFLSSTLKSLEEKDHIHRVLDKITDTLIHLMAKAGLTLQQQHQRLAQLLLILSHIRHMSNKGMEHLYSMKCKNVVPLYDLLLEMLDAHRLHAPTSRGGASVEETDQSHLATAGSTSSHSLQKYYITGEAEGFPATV
Chain of X-box-binding protein 1 (Homo sapiens) (P17861 whole entry, looked up): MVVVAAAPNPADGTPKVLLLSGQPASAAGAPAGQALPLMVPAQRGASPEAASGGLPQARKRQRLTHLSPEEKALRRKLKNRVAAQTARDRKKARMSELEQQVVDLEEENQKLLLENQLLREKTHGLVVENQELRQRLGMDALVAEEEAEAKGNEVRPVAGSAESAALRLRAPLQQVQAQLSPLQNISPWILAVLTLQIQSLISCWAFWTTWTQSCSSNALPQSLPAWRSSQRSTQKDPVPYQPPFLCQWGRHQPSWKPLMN
Chain of Paired box protein Pax-6 (Homo sapiens) (P26367 whole entry, looked up): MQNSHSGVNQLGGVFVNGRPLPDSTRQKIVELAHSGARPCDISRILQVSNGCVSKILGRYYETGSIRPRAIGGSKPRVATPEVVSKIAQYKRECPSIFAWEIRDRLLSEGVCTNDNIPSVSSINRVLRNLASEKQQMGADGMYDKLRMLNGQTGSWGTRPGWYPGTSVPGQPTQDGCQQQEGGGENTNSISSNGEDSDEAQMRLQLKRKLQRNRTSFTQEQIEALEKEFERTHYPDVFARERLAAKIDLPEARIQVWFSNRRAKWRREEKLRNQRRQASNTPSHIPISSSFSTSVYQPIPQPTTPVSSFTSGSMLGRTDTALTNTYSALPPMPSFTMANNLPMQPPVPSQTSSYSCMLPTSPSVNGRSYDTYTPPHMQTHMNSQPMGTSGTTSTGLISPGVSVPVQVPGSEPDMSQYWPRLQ
Chain of Signal transducer and activator of transcription 3 (Homo sapiens) (P40763 whole entry, looked up): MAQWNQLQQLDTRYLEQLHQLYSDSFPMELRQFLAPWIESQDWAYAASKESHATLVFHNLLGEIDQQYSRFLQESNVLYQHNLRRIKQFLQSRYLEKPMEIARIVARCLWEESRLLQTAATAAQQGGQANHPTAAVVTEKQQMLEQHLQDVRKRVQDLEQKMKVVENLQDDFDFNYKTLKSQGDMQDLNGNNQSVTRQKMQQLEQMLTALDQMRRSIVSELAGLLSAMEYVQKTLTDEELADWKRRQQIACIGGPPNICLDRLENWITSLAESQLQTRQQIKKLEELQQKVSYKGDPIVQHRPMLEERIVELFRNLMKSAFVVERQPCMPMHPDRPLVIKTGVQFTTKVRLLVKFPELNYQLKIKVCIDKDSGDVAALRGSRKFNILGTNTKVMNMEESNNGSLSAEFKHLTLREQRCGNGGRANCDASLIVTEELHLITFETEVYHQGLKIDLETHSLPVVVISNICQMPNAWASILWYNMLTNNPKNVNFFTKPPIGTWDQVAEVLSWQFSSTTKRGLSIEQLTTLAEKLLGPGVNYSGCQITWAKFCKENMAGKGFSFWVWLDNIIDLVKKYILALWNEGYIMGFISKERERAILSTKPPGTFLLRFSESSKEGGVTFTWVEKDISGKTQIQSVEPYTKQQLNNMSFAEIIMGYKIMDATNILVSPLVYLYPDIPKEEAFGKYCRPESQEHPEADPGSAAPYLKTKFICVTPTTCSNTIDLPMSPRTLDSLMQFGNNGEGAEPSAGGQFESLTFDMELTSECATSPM
Chain of Steroid hormone receptor ERR1 (Homo sapiens) (P11474 whole entry, looked up, the tested form may be a part): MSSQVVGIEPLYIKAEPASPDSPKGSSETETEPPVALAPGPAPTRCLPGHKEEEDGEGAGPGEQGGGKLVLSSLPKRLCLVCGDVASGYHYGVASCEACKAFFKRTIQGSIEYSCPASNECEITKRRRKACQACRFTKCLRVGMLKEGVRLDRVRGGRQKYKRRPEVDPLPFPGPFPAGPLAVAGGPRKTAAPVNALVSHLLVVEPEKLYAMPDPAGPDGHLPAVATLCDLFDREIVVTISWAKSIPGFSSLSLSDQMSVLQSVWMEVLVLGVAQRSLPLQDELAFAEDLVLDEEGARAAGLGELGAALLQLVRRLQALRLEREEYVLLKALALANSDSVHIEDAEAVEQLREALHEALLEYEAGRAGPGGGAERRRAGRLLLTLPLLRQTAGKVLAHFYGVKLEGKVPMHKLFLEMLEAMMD

O=Cc1ccc(CO)o1
not listed: [16] | [17] | [18] | [19]
inactive: all other assays above

Cc1cc(C)c(C(=O)O)c(C)c1
not listed: [6] | [15] | [17] | [18] | [19]
inactive: all other assays above

CC(C)c1ccc2cc(C(C)C)ccc2c1
active: [4] 59.9 µM | [16] 13.7 µM
not listed: [6] | [11] | [14] | [15] | [17] | [18] | [19]
inactive: all other assays above

NC(CO)(CO)CO
active: [2] 42 µM
not listed: [8] | [14] | [15] | [16] | [17] | [18] | [19]
inactive: all other assays above

O=S(=O)(O)CC(O)CCl (configuration not stated)
not listed: [15] | [16] | [17] | [18] | [19]
inactive: all other assays above

CC=C1CC2C=CC1C2 (configuration not stated)
active: [2] 3.1 µM
not listed: [14] | [15] | [16] | [18] | [19]
inactive: all other assays above

CCCCC/C=C\C/C=C\CCCCCCCC(=O)OC
active: [1] 73.3 µM | [2] 5.54 µM | [8] 100 µM
inactive: [3] | [4] | [5] | [7] | [9] | [10] | [11] | [18] | [13]

C=C[Si](OC(C)=O)(OC(C)=O)OC(C)=O
active: [2] 3.6 µM
not listed: [12] | [15] | [16] | [19]
inactive: all other assays above

O=c1[nH]nc(-c2ccc([N+](=O)[O-])o2)o1
not listed: [7] | [14] | [16] | [19]
inactive: all other assays above

CC(C)=CCC/C(C)=C\C#N
active: [2] 28.1 µM
not listed: [8] | [15] | [19]
inactive: all other assays above

Cc1cccc(N)n1
not listed: [6] | [8] | [14] | [15] | [16] | [17] | [18] | [19]
inactive: all other assays above

c1ccc2c(c1)ccc1cc3c(ccc4ccccc43)cc12
not listed: [11] | [12] | [15] | [18] | [19]
inactive: all other assays above

C=C(C)CCO
active: [2] 5.16 µM | [11] 0.316 µM
not listed: [8] | [15] | [17] | [18] | [19]
inactive: all other assays above

CN(C)c1ccc(N=Nc2ccccc2C(=O)O)cc1
inactive: [3] | [6] | [8] | [10] | [11] | [16]
active: [1] 35.1 µM | [2] 26.3 µM | [4] 24.9 µM | [5] 40.8 µM | [9] 31.4 µM | [12] 16.4 µM | [13] 9.33 µM

O=[N+]([O-])C1(Br)COCOC1
active: [4] 51.9 µM | [5] 50.2 µM | [9] 55.7 µM | [13] 53.1 µM
not listed: [11] | [15] | [18]
inactive: all other assays above

CCCCC(CC)CCC(CC(C)C)OS(=O)(=O)O (configuration not stated)
active: [2] 27.2 µM
not listed: [6] | [14] | [15] | [17] | [18] | [19]
inactive: all other assays above

O=C(O)c1cc(Cl)cc([N+](=O)[O-])c1Cl
not listed: [8] | [15] | [16] | [19]
inactive: all other assays above

CC1(C)[C@H]2CC[C@]1(C)C(=O)C2
not listed: [16] | [17] | [18]
inactive: all other assays above

C=C(C)C(=O)OCCO
not listed: [11] | [15] | [19]
inactive: all other assays above

Source: PubChem BioAssay (EPA / NIEHS)
